About 83,000 compounds went through this panel and 20% of them were active in at least one assay; those are over-represented in the sample as a whole.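 Note: values are percent growth. 100 is the growth of untreated cells, values between 100 and 0 indicate rising inhibition; between -100 and 0 indicates cell death.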 Values without a mark were called inactive. The source made the active and inactive calls. How the source made its calls: active means growth percent below 10; inactive means the rest.
Key:
Assay in all cases: NCI-60 one-dose screen, 48 h (100 = growth as untreated, 0 = no growth, -100 = all killed)
Conditions in all cases: 10 µM unless noted
[1] = tested on: T-47D breast
[2] = tested on: MDA-MB-435 melanoma
[3] = tested on: SW-620 colon
[4] = tested on: MCF7 breast
[5] = tested on: HCT-116 colon
[6] = tested on: HCC-2998 colon
[7] = tested on: KM12 colon
[8] = tested on: BT-549 breast

COc1cc(C2C=C(C)N=C3SC(C)=NN32)cc(OC)c1OC (centres undefined)
growth [1]: 92.3%
growth [2]: 112%
growth [3]: 112%
growth [4]: 91.6%
growth [5]: 106%
growth [6]: 107%
growth [7]: 102%

COc1cc(CNC(=O)CSc2nc3ccccc3c(=O)n2Cc2cc(OC)c(OC)c(OC)c2)cc(OC)c1OC
growth [1]: 89.7%
growth [8]: 104%
growth [2]: 103%
growth [4]: 92.7%
growth [5]: 97.5%
growth [7]: 102%

COc1ccc(C(=O)c2cc(OC)c(OC)c(OC)c2)cc1/C=C/C(=O)c1ccc2c(c1)OCO2
growth [8]: -10.4% (active)
growth [2]: 21.6%
growth [3]: -35.4% (active)
growth [4]: 19.8%
growth [5]: -78.6% (active)
growth [6]: 27.3%

COc1ccc(/C=C/C(=O)c2cccc(B(O)O)c2)cc1O
growth [1]: 32.4%
growth [8]: 13.9%
growth [3]: 9.61% (active)
growth [4]: 24.3%
growth [5]: 3.16% (active)
growth [6]: 54.3%
growth [7]: 3.44% (active)

COc1ccc(/C=C/C(=O)c2cc(OC)c(OC)c(OC)c2)cc1OCc1cn(Cc2ccc(F)cc2)nn1
growth [1]: 50.4%
growth [8]: 25.7%
growth [2]: 5.55% (active)
growth [4]: 13%
growth [5]: 15%
growth [6]: 101%
growth [7]: 6.55% (active)

CCCCCCCCCCn1cc[n+](C)c1
growth [1]: 24.6%
growth [2]: 7.98% (active)
growth [3]: 44.1%
growth [4]: 3.94% (active)
growth [5]: 17.6%
growth [6]: 31.1%
growth [7]: 14%

CCCOC(=O)C1(O)CCCC1
growth [1]: 97.2%
growth [8]: 113%
growth [2]: 101%
growth [4]: 97.9%
growth [5]: 97.3%
growth [7]: 116%

COc1cc(CCn2nnc3c(Nc4ccc(N5CCOCC5)cc4)ncnc32)cc(OC)c1
growth [2]: 68.2%
growth [3]: 90.8%
growth [4]: 102%
growth [5]: 101%
growth [6]: 99.7%
growth [7]: 81.6%

Cc1oc2nc[nH]c(=O)c2c1C(=O)/C=C/c1ccc(Cl)cc1Cl
growth [8]: 73.8%
growth [2]: 57.2%
growth [3]: 31.2%
growth [4]: 39%
growth [5]: 36.3%
growth [6]: 102%
growth [7]: 52.1%

CCN1C(=O)N(CC)C2C1NN=c1s/c(=C\c3ccccn3)c(=O)n12 (centres undefined)
growth [8]: 80%
growth [2]: -62.1% (active)
growth [3]: 23.7%
growth [4]: 22.5%
growth [5]: 23.6%
growth [6]: 65.8%
growth [7]: 26%

CCN1C(=O)N(CC)C2C1NN=c1s/c(=C3\C(=O)N(C4CCCC4)c4ccccc43)c(=O)n12 (centres undefined)
growth [8]: 20%
growth [2]: -42.8% (active)
growth [3]: 28.5%
growth [4]: 21.4%
growth [5]: 0.802% (active)
growth [6]: -16.7% (active)
growth [7]: 10.9%

Nc1nn2cc(-c3ccc(Cl)s3)nc2c2ccccc12
growth [8]: 105%
growth [2]: 93.4%
growth [3]: 98.6%
growth [4]: 44.3%
growth [5]: 77.6%
growth [6]: 92.4%
growth [7]: 79.2%

NC(=S)NN=C1CCCCC1
growth [8]: 85.6%
growth [2]: 88.8%
growth [3]: 69.1%
growth [4]: 15.9%
growth [5]: 8.08% (active)
growth [6]: 105%
growth [7]: 107%

CCOC(=O)c1ccccc1NC(c1ccccc1)c1ccc2cccnc2c1O (centres undefined)
growth [8]: 17.9%
growth [2]: 39.4%
growth [4]: 16.1%
growth [5]: 27.3%
growth [6]: 51.8%
growth [7]: 29.8%

COc1ccc(OC)c(-c2ccc(-c3ccccc3N)c3[nH]c4ccccc4c23)c1
growth [8]: 72.5%
growth [2]: 105%
growth [3]: 80.7%
growth [4]: 69.8%
growth [5]: 61.6%
growth [6]: 102%
growth [7]: 72.9%

COc1cc(/C=C2\C=C(c3ccc(F)cc3)N(Cc3ccccc3)C2=O)cc(OC)c1OC
growth [8]: 77.3%
growth [2]: 75.2%
growth [3]: 77.4%
growth [4]: 50.8%
growth [5]: 42.2%
growth [6]: 103%
growth [7]: 63.1%

COc1cc2oc(-c3cccc(NC(=O)Nc4ccc5c(c4)OCO5)c3)cc(=O)c2c(OC)c1OC
growth [8]: 59.8%
growth [2]: 68.7%
growth [3]: 57.3%
growth [4]: 65.1%
growth [5]: 50.2%
growth [6]: 59.2%
growth [7]: 48.5%

COc1cc(C2C=C(C)N=C3SC=CN32)cc(OC)c1OC (centres undefined)
growth [8]: 106%
growth [2]: 98.6%
growth [3]: 111%
growth [4]: 93.3%
growth [5]: 101%
growth [6]: 106%
growth [7]: 111%

CCCCCC/C=C\CCCCCCCCOc1ccc(CCOP(=O)(O)OCC[N+](C)(C)C)cc1
growth [8]: 91.2%
growth [2]: 100%
growth [3]: 93.2%
growth [4]: 79.2%
growth [5]: 50.2%
growth [6]: 89.2%
growth [7]: 59.3%

COc1cc(CCn2nnc3c(NCCCCO)ncnc32)cc(OC)c1
growth [2]: 97.9%
growth [3]: 97.9%
growth [4]: 99.6%
growth [5]: 97.7%
growth [6]: 102%
growth [7]: 103%

CC[C@H](C)[C@@H]1NC(=O)[C@H]([C@@H](C)O)NC(=O)C(Cc2ccccc2)NC(=O)[C@@H]2CCCN2C(=O)C(C(C)C)NC(=O)C(Cc2ccccc2)NC(=O)CNC(=O)[C@@H]2CCCN2C1=O (some centres undefined)
growth [2]: 74%
growth [3]: 68.3%
growth [4]: 67.4%
growth [5]: 18.8%
growth [6]: 88.2%
growth [7]: 59.2%

O=c1oc2c([nH]c3ccc4ccccc4c32)c2ccccc12
growth [8]: 104%
growth [2]: 105%
growth [3]: 98.3%
growth [4]: 73.7%
growth [5]: 102%
growth [7]: 106%

CCN1C(=O)N(CC)C2Nn3c(s/c(=C\c4cccc(F)c4)c3=O)=NC21 (centres undefined)
growth [8]: 80.4%
growth [2]: 5.47% (active)
growth [3]: 57.4%
growth [4]: 54.7%
growth [5]: 45.4%
growth [6]: 98.7%
growth [7]: 49.1%

Cc1ccc2nc(-c3c(N)n[nH]c3CCCO)[nH]c(=O)c2c1
growth [8]: 104%
growth [2]: 110%
growth [3]: 101%
growth [4]: 94.5%
growth [5]: 109%
growth [6]: 111%
growth [7]: 111%

O=c1c2cccc3c(Nc4ccc(F)cc4)ccc(c32)c2nc3ccccc3n12
growth [8]: 87.5%
growth [2]: 99.6%
growth [3]: 88%
growth [4]: 10.1%
growth [5]: 93.9%
growth [6]: 76.1%
growth [7]: 74.4%

COc1cccc(-n2cc(-c3nc(Cl)c4ccccc4n3)nn2)c1
growth [8]: 96.1%
growth [2]: 97.3%
growth [3]: 110%
growth [4]: 92.6%
growth [5]: 89.5%
growth [6]: 105%
growth [7]: 106%
